# Rows were chosen to be rich in hits. Some 12% of all compounds tested hit in one or more screens of this group.
# G9a block = G9a (human) methyltransferase inhibition | Q96KQ7 | Potency, µM (series often up to 102 µM), for the others: at the top dose activity, negative = inhibition, usual class: inhibitors | AID 504332 | hit rate 8.8% among 350,000 | G9a H3K9 monomethylation, AlphaScreen, 2 h; further: on the % scale 0 is the no-effect control and ±100 the full control effect; nearly all actives have a fitted effect of over 75% in size
#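 G9a (20 nM) preincubated 15 min RT with compounds, then 500 nM biotinylated H3K9 peptide and 20 uM SAM added; 2 h RT reaction. Monomethyl-H3K9 product detected by AlphaScreen with anti-H3K9me1 antibody, streptavidin donor and anti-rabbit IgG acceptor beads.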
# JMJD2A Tudor = blocks the human JMJD2A Tudor domain. Potency, µM (doses to about 114 µM), for inactives: at the highest dose activity change, negative = inhibition, actives largely listed as inhibitors. AlphaScreen JMJD2A-Tudor / H3K4me3 peptide binding. hit rate 4.4% among 390,000; further: on the % scale 0 is the no-effect control and ±100 the full control effect; nearly all actives have a fitted effect of over 50% in size
# BAZ2B inh = blocks human BAZ2B | Q9UIF8 | AlphaScreen BAZ2B-H3K14Ac peptide displacement | Potency, µM (top dose mostly 114 µM), without a hit: at the top dose activity change, negative = inhibition, usual class: inhibitors | hit rate 4.4% among 360,000; further: on the % scale 0 is the no-effect control and ±100 the full control effect; nearly all actives have a fitted effect of over 60% in size
# Target sequence (Q9UIF8 whole entry, looked up): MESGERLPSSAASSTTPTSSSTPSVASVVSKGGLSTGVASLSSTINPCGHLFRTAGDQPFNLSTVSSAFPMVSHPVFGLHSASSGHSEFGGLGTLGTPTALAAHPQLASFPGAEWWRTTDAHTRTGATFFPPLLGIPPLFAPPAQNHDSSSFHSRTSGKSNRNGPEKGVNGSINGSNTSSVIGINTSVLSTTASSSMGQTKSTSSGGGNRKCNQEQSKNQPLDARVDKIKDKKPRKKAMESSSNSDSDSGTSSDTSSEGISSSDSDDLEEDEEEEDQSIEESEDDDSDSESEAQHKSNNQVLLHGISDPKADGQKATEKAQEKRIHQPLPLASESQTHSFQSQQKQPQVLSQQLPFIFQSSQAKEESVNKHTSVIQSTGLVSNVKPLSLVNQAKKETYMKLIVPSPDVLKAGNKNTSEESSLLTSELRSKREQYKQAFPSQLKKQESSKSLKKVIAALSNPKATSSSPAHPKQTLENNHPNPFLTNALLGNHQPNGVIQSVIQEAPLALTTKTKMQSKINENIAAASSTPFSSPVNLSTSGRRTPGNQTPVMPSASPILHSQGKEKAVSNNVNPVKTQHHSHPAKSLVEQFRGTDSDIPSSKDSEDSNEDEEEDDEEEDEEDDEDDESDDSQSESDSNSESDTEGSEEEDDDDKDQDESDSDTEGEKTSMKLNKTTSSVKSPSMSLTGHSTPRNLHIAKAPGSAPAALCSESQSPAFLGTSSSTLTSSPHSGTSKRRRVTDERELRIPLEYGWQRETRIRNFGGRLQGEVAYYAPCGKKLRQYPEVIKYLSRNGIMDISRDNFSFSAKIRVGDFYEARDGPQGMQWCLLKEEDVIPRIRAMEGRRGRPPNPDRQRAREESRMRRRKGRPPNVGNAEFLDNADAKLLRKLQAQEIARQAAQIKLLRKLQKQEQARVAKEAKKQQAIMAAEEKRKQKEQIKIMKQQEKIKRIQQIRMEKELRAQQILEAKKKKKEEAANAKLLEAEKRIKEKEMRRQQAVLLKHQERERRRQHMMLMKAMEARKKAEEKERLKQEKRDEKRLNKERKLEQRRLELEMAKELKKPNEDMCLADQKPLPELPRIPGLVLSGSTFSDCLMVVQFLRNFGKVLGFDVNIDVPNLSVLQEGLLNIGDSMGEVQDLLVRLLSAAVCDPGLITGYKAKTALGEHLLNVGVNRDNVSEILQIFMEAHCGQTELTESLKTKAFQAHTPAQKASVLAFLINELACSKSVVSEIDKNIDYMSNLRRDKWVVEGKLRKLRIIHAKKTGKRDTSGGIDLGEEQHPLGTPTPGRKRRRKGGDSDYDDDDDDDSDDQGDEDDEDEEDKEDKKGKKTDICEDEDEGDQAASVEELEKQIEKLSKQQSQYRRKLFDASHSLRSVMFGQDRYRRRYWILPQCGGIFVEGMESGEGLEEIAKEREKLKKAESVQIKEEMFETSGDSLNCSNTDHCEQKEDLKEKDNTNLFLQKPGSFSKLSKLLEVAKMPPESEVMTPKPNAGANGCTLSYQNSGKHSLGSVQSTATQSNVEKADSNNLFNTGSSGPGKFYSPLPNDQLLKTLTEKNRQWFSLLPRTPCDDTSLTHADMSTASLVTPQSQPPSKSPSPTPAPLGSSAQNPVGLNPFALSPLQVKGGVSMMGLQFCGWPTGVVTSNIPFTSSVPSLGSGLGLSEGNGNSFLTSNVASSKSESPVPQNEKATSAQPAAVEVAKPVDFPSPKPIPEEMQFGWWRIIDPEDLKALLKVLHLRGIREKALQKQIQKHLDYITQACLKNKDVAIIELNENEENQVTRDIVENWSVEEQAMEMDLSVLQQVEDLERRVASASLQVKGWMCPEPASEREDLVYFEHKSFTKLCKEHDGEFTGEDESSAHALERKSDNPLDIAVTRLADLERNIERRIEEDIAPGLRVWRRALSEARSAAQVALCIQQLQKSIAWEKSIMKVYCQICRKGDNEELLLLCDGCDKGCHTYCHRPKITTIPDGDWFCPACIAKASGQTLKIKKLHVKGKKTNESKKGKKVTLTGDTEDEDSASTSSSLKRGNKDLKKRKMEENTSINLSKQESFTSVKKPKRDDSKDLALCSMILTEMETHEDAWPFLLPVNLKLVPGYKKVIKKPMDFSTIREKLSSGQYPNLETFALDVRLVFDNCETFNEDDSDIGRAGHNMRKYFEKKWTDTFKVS
#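 Complex of BAZ2B and biotin-H3K14Ac (50 nM apiece) forms over 30 min at RT, then faces library compounds up to 110 uM for another 30 min; AlphaScreen beads added, 20 min dark incubation, luminescence read.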
# Sfp inh = blocks B. subtilis Sfp PPTase activity; Biochemical Sfp PPTase activity, qHTS; hit rate 3.5% among 310,000; Potency, µM, for the others: largest response in the series, negative = inhibition, most hits filed as inhibitors; Q9F4F7; AID 1490;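 further: the enzyme is Sfp with the accession as filed and its product quenches rhodamine fluorescence; 0% = enzyme reaction without inhibitor and -100% = no enzyme wells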
#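 Sfp 15 nM + cpd, 15 min RT; start w/ rhodamine-CoA 5 uM, BHQ-2-YbbR 12.5 uM (final); 50 mM Hepes pH 7.6, 10 mM MgCl2, 0.01% NP-40, 0.01% BSA; read 525/598 nm at 0 and 30 min.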
# HP1b chromo inh = inhibitors of HP1-beta chromodomain binding to methylated histone tails. P83916. AlphaScreen HP1-beta / biotin-H3K9me3 peptide binding. Potency, µM (titrated, usually from 114 µM), inactives show at the highest dose activity change, negative = inhibition, usual class: inhibitors. hit rate 0.56% among 390,000; further: nearly all actives have a fitted effect of over 70% in size
#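 AlphaScreen: HP1-beta (50 nM) preformed 30 min with biotin-H3(1-18)K9me3 peptide (50 nM) in PBS pH 7.4, 0.01% Tween-20. Compound added for 30 min at RT, then streptavidin donor/nickel chelate acceptor beads (10 ug/mL) for 30 min.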
# PLK1 PBD inh = blocks phosphopeptide binding to human PLK1 polo-box domain. Potency, µM, for inactives: max response, negative = inhibition, hits mostly inhibitors. P53350. hit rate 2.8% among 360,000. Plk1 PBD binding of FITC phosphopeptide, fluorescence polarization; further: series mostly up to about 57 µM; on the % scale 0 is the no-effect control and ±100 the full control effect; nearly all actives have a fitted effect of over 65% in size
# Starred values were filed as active, the others as inactive; ? = inconclusive; / = no result given; ! = not confirmed by another sample; [ ] = remark or other dose. The call rests on the fitted dose curve; in most records, active means well fitted curve in the direction sought with a large enough effect; inconclusive means small, poorly fitted or top-dose-only effect, or another doubt; inactive means no such curve, though single readings can be large; an effect the other way counts as inactive or inconclusive. Potency means the concentration at half of the fitted maximal effect.
SMILES,G9a block,JMJD2A Tudor,BAZ2B inh,Sfp inh,HP1b chromo inh,PLK1 PBD inh
O=C(c1ccccc1)C(O)C(c1ccccc1)N1CCOCC1 (stereo unspecified),0%,-12%,-11%,2%,35%,0%
N[C@](CC1c2ccccc2Oc2ccccc21)(C(=O)O)[C@@H]1C[C@@H]1C(=O)O,/,/,/,-5%,/,/
CC1CCCCN1S(=O)(=O)c1ccc2c(c1)oc(=O)n2CC(=O)Nc1ccc(Cl)cc1 (stereo unspecified),-21%[59 µM],-14%,0%,/,35%,/
COc1ccc(C2(CNC(=O)C(=O)Nc3ccc(C)c(Cl)c3)CCCC2)cc1OC,-2%[59 µM],-22%,0%,/,3%,/
Clc1ccc(C2=Nn3c(nnc3-c3cccs3)SC2)cc1,-39%[59 µM],-27%[57.1 µM],-17%,15%,-3%,?
Cc1ccc(CN(Cc2ccco2)C(=O)c2oc3c(C)c(C)ccc3c2C)cc1,2%[59 µM],3%,7%,/,42%,/
CCCCCOc1ccc(N2C(=O)CC(N(O)c3ccccc3)C2=O)cc1 (stereo unspecified),50µM*,-19%,-2%,-4%,18%,-4%
COc1ccc(C(=O)/C=C/c2ccccc2C(F)(F)F)cc1,4%[59 µM],23%,1%,-7%,67%,0%
Nc1cc2c(cc1[N+](=O)[O-])OCO2,50µM*,?,56µM*,2%,-12%,-17%
Cc1[nH]c2ccccc2c1-c1nc(N)sc1C,71µM*,-23%,?,-1%,7%,?
CCOc1ccc(S(=O)(=O)N(CC)CC)cc1NS(=O)(=O)c1ccc(F)c(F)c1F,-8%[59 µM],50µM*,8%,15%,9%,9.5µM*
Cc1ccc(-n2c(C)cc(=O)cc2C)c(C)c1,3%[59 µM],-6%,-7%,-8%,37%,-5%
COc1ccc(N2CCN(C(=O)CN(Cc3ccc(Cl)cc3)S(C)(=O)=O)CC2)cc1,79µM*,?,?,5%,-21%,-2%
Cc1ccc(NC(=O)C2CCC(=O)N2C(=O)OCc2ccccc2)cc1 (stereo unspecified),-11%,-4%,-2%,-50%,10%,-4%
NC(=O)c1csc(-c2ccc(CO)o2)n1,/,/,/,/,/,-5%
C=CC#CC[N+]1(CC#Cc2ccccc2)CCOCC1,?,40µM*,?,?,35µM*,8%
CC1(c2nnc(-c3ccncc3)o2)CC(c2ccc(F)cc2)=NO1 (stereo unspecified),-4%[59 µM],-11%,-18%,23%,48%,-10%
O=C(NCc1ccccc1F)C1CCCN(C(=O)Nc2ccc(F)cc2)C1 (stereo unspecified),-6%,-4%,-11%,19%,23%,-13%
COc1ccc(/C=C/C(=O)NC(=S)Nc2ccc(S(=O)(=O)Nc3cc(C)on3)cc2)cc1,40µM*,-28%,-25%,-1%,-7%,?
COc1cccc(NC(=O)Cn2c(=O)c3cccn3c3ccc(F)cc32)c1,-4%[59 µM],-8%,-12%,/,39%,/
CCCN1CCC(N2CCN(c3ccc([N+](=O)[O-])cc3)CC2)CC1,/,20µM*,45µM*,-24%,?,-7%
S=C(NN=C(C1CC1)C1CC1)Nc1ccccc1,5.6µM*,50µM*,-6%,20µM*,-10%,?
CC(=O)c1cc(-c2ccccc2)n(CCC(=O)NC2CCCCCCC2)c1C,1%[59 µM],-30%,50µM*,-15%,-28%,-8%
Cc1ccc(N(CCC#N)C(=O)COC(=O)c2cc(C)no2)cc1,22µM*,-13%,10%,/,14%,-1%
